Structures are written as SMILES. Inconclusive results are not listed. Activity calls are given as the source filed them. Calls follow the shape of the dose curve; as a rule, active = well fitted inhibition curve with a large enough effect; inconclusive = small, poorly fitted or top-dose-only effect; inactive = no such curve, though single readings can be large or run the other way.

The values that follow come from PubChem BioAssay (NCATS).
Potency is read from the fitted curve at half-maximal effect.

The experiment in a line: Confirmatory screen NINDS Rhodamine qHTS for Zika virus inhibitors (AID 1347161). Also: nearly all actives have a fitted effect of over 60% in size. The conditions noted are these: purified enzyme assay, Rhodamine110 substrate fluorescence, 15 min; series mostly up to 38.1 µM. In a few lines: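 In 10 mM Tris-HCl pH 8.0 containing 0.01% Tween 20, linked NS2B-NS3 protease (25 nM final) is exposed to test compounds for 15 min. Cleavage of 1.5 microM Rhodamine110 substrate is tracked by fluorescence over 15 min.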
In general terms: qHTS replaces the single test concentration by a dilution series.
With `CCN1CC2(COC)C3[C@@H](OC)C4C1C3(C1C[C@]3(O)[C@H](OC(=O)c5ccccc5)C1[C@]4(OC(C)=O)[C@@H](O)[C@@H]3OC)[C@H](OC)C[C@H]2O` (stereo partly drawn), the Potency result was “inactive”.
In the case of `COc1c(C(C)C)cc2c(c1O)[C@@]1(C(=O)O)CCCC(C)(C)C1CC2` (stereo partly drawn), the Potency is 9.67 µM (active).
`COC(=O)C1(C)CCC(O)C2(C)c3cc(O)c(C(C)C)cc3C(O)C(OC(C)=O)C12` (stereo not drawn): the Potency was 27.1 µM (active).
